G9a inh – inhibitors of human histone lysine methyltransferase G9a. Potency, µM (series often up to 102 µM), actives largely listed as inhibitors. G9a H3K9 monomethylation, AlphaScreen, 2 h. 350,000 compounds, 8.8% hits; further: nearly all actives have a fitted effect of over 75% in size
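G9a (20 nM) preincubated 15 min RT with compounds, then 500 nM biotinylated H3K9 peptide and 20 uM SAM added; 2 h RT reaction. Monomethyl-H3K9 product detected by AlphaScreen with anti-H3K9me1 antibody, streptavidin donor and anti-rabbit IgG acceptor beads.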
L3MBTL1 block – L3MBTL1 (human) inhibition; Q9Y468; AlphaScreen L3MBTL1–H3K9me1 peptide binding; Potency, µM (highest dose often 57.1 µM), actives largely listed as inhibitors; 230,000 compounds, 0.66% hits; further: nearly all actives have a fitted effect of over 60% in size
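AlphaScreen proximity signal between nickel-chelate acceptor and streptavidin donor beads (final 10 ug/mL) reports binding of 50 nM L3MBTL1 to 75 nM biotin-H3 K9me1 peptide; complex incubated with compounds 30 min at room temperature; cefsulodin titration as control.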
HP1b binding inh – HP1-beta chromodomain-methylated histone interaction inhibition | AID 540317 | AlphaScreen HP1-beta / biotin-H3K9me3 peptide binding | Potency, µM (top dose mostly 114 µM), most hits filed as inhibitors | 390,000 compounds, 0.56% hits; further: nearly all actives have a fitted effect of over 70% in size
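Compound inhibition of the preformed complex between 50 nM HP1-beta and 50 nM biotinylated H3K9me3 peptide was read by AlphaScreen. Buffer was PBS pH 7.4 with 0.01% Tween-20. Incubations ran 30 min at room temperature, with 10 ug/mL donor/acceptor beads.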
BAZ2B block – BAZ2B (human) inhibition | 360,000 compounds, 4.4% hits | AlphaScreen BAZ2B-H3K14Ac peptide displacement | Q9UIF8 | AID 504333 | Potency, µM (doses to about 114 µM), usual class: inhibitors; further: nearly all actives have a fitted effect of over 60% in size
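AlphaScreen displacement: compounds (up to 110uM) incubated 30 min at room temperature with a preformed 50 nM BAZ2B/50 nM biotinylated H3K14Ac peptide complex in PBS pH 7.4 with Tween-20. Donor and acceptor beads at 10 ug/mL final added, 20 min light-protected before reading.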
PI5P4Ka inh – PI5P4K alpha (human) kinase inhibition; max response, %; AID 652105; P48426; PI5P4Kalpha enzyme, ADP-Glo luminescence, 60 min; active compounds read low; 330,000 compounds, 1.2% hits; active means max response of -50% or lower; inconclusive means between -30% and -50%; inactive means -30% or higher; further: value at the top dose of about 77 µM
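PI5P4Kalpha ADP-Glo assay; 5 microM ATP final; 60 min RT reaction; HEPES pH 7.4/EGTA/CHAPS, 5% DMSO; controls lacking substrate or enzyme; luminescent end-point.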
JMJD2A Tudor inh – JMJD2A Tudor domain (human) inhibition; 390,000 compounds, 4.4% hits; AID 504339; O75164; AlphaScreen JMJD2A-Tudor / H3K4me3 peptide binding; Potency, µM (top dose mostly 114 µM), usual class: inhibitors; further: nearly all actives have a fitted effect of over 50% in size
Target sequence (O75164 whole entry, looked up, the tested form may be a part): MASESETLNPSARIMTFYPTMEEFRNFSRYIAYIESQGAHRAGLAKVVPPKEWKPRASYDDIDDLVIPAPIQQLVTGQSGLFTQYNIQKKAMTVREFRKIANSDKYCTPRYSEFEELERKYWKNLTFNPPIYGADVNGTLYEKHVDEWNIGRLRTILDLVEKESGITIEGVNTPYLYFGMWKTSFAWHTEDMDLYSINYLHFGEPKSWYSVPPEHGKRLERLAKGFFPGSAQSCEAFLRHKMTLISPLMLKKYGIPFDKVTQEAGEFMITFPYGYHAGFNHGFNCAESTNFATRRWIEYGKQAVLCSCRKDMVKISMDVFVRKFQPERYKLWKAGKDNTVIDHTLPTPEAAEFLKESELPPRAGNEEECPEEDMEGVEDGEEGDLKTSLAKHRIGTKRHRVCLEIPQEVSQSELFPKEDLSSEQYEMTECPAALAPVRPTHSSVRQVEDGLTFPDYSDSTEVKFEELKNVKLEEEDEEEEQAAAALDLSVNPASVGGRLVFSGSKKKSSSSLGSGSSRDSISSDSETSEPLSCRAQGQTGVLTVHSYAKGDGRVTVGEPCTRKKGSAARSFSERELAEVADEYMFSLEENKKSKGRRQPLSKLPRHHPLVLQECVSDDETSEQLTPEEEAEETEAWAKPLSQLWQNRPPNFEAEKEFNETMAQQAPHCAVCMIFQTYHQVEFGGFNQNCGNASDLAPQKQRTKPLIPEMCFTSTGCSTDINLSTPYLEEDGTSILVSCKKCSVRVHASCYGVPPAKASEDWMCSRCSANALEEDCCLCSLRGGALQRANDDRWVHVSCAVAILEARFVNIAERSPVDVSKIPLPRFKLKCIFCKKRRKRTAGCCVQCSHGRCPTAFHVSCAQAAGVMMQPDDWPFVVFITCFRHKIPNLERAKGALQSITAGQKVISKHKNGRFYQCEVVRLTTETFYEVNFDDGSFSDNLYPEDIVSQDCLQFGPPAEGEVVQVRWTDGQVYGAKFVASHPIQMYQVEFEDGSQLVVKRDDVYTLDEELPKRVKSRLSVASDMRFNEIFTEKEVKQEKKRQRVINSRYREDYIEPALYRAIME
A number is an active result; – = inactive; ? = inconclusive; · = no result given; ! = not active in a repeat; [ ] = remark or other dose. Most compounds without a hit are left out; they make up all but 11% or so of the library. Unless noted, the call rests on the fitted dose curve; in most records, active means well fitted inhibition curve with a large enough effect; inconclusive means small, poorly fitted or top-dose-only effect; inactive means no such curve, though single readings can be large or run the other way.

SMILES	G9a inh	L3MBTL1 block	HP1b binding inh	BAZ2B block	PI5P4Ka inh	JMJD2A Tudor inh
CCN(CC)S(=O)(=O)c1cccc(C(=O)NCCc2ccccc2)c1	·	·	–	·	·	–
O=C(NCCCn1ccnc1)c1ccc2ccccc2c1	–	·	–	–	–	–
O=C(O)c1ccccc1-c1ccc(/C=C2\SC(=O)N(c3ccccc3)C2=O)o1	7.08µM	–	–	?	–	–
Oc1ccc(-c2n[nH]c(=S)n2-c2ccc3c(c2)OCCO3)cc1	0.71µM	–	–	?	–	?
O=c1[nH]cnc2ncc(-c3ccc(O)cc3)nc12	·	·	–	·	?	79µM
COc1cccc(/C=N/NC(=O)C(=O)N2CCCC2)c1OC	?	–	–	–	–	–
CCOC(=O)COc1ccc(S(=O)(=O)N2CCN(c3ccc(OC)cc3)CC2)cc1	–	–	–	–	–	28.2µM
O=C(O)COc1ccc(/C=C2\SC(=Nc3ccccc3)N(c3ccccc3)C2=O)cc1	–	·	–	–	–	–
Cc1ccn2c(=O)nc(SCC(=O)Nc3cccc4ccccc34)nc2c1	–	?	–	–	–	–
Cc1cc([N+](=O)[O-])c2c(c1C)C1C=CCC1C(c1ccccn1)N2 (centres undefined)	28µM	?	·	·	·	·
Clc1ccc(C2=NN(c3ccccc3)C(c3ccco3)C2)cc1 (centres undefined)	·	–	–	–	–	–
CC(C)S(=O)(=O)N1CCN(c2nc(-c3cccs3)nc3ccccc23)CC1	·	·	–	·	·	–
CCOC(=O)c1cccc(NC(=O)CCCn2nc(C)c3c(C)n(-c4ccccc4)nc3c2=O)c1	–	·	–	–	·	–
Cc1ccccc1CC(=O)Nc1ccc2c(C)cc(=O)oc2c1	·	·	–	–	–	–
CC(=O)c1ccc(N2Cc3ccccc3C3(CCOCC3)C2=N)cc1	56µM	–	–	–	–	–
CCOc1ccc(NC(=O)CN(C)C(=O)Cc2c[nH]c3ccccc23)cc1OCC	50.1µM	–	–	–	?	–
Cc1ccc(C=Nc2ccccc2C(N)=O)o1	–	–	–	–	–	–
CCCCNC(=O)C1=CC(c2ccc3c(c2)OCO3)=NS(=O)(=O)N1C	–	·	–	–	·	–
CCC(Sc1nc2nccnc2c(=O)n1Cc1ccccc1Cl)C(=O)NC1CCCCC1 (centres undefined)	–	·	–	–	·	–
Cc1ccc(S(=O)(=O)N2CCOCC2)cc1NC(=O)CSc1nc2ccccc2c(=O)n1Cc1ccccc1	–	–	–	–	–	–
O=C(CCNC(=O)c1ccc(Br)cc1)Nc1nccs1	–	–	–	–	–	–
COc1ccc(OC)c(N2C(=O)c3cccnc3C2=O)c1	–	–	–	79.4µM	–	–
C=CCOc1ccc(C2NC(=S)NC(C)=C2C(=O)c2ccccc2)cc1OC (centres undefined)	40µM	–	–	–	–	–
Cc1ccc(S(=O)(=O)NN=CC=CC=NNS(=O)(=O)c2ccc(C)cc2)cc1	·	·	·	·	-61	·
CCOc1ccc(NC(=O)CN(C)C(=O)CN2C(=O)NC3(CCCC3)C2=O)cc1OCC	56.2µM	–	–	–	–	–
SMILES	G9a inh	L3MBTL1 block	HP1b binding inh	BAZ2B block	PI5P4Ka inh	JMJD2A Tudor inh
Cc1cc(C(c2nnnn2Cc2ccccc2)N2CCOCC2)c(C)n1-c1ccc2c(c1)OCO2 (centres undefined)	40µM	–	?	?	·	?
O=C(CN1c2ccccc2Sc2ccccc21)NNC(=S)Nc1ccc(Cl)cc1	28µM	·	?	?	–	?
COc1ccc(S(=O)(=O)NC2CCSc3ccccc32)cc1OC (centres undefined)	50.1µM	·	–	–	–	–
C=CCN1C(=O)[C@@H]2Cc3c([nH]c4ccccc34)C(c3ccc(O)cc3)N2C1=S (some centres undefined)	44.7µM	·	–	?	–	?
Cc1cc(Br)ccc1NC(=O)C(NS(=O)(=O)c1cccs1)c1ccccc1 (centres undefined)	–	·	–	–	·	–
Cc1ccc(C)c(NC(=O)CN(C)C(=O)c2cccc(N3C(=O)CCC3=O)c2)c1	40µM	–	–	–	–	–
Cc1ccc(NNC(=O)c2ccno2)cc1Cl	8.9µM	–	–	–	–	–
O=C(NCc1ccc(Cl)cc1)N1CCN(S(=O)(=O)c2ccccc2)CC1	50µM	·	–	–	–	–
CN(CCOc1ccccc1)CC(=O)Nc1cccc(C#N)c1	–	·	–	–	–	–
O=S(=O)(c1ccccc1)c1nc(-c2ccco2)oc1NCc1ccco1	?	–	?	?	–	?
CC(C)C(=O)Nc1cccc(C(=O)Nc2nnc(C(F)(F)F)s2)c1	–	·	–	–	·	–
COc1ccc(C2c3c(ncn(CCCN4CCOCC4)c3=N)Oc3ccc4ccccc4c32)cc1OC (centres undefined)	?	–	–	–	–	?
CCOc1ccc(CN2CCNC(=O)C2CC(=O)NC2CCCCCC2)cc1 (centres undefined)	40µM	·	–	–	–	–
COc1ccc(C(C[N+](=O)[O-])c2c(C)[nH]n(-c3ccccc3)c2=O)cc1 (centres undefined)	–[2.33 µM]	·	?	–	–	89.1µM
CCOC(=O)C1=C(C)N=c2s/c(=C\c3ccc(OCC(=O)O)c(OC)c3)c(=O)n2C1c1ccc(OC)cc1 (centres undefined)	56µM	·	–	79µM	-61	79µM
COC(=O)c1scc(C)c1NC(=O)/C=C/C(=O)O	1.8µM	–	–	–	–	–
CC[C@]1(O)C[C@@H]2CN(CCc3c([nH]c4ccccc34)[C@@](C(=O)OC)(c3cc4c(cc3OC)N(C)C3[C@]45CCN4CC=C[C@](CC)(C45)[C@@H](OC(C)=O)[C@]3(O)C(=O)OC)C2)C1 (some centres undefined)	14.1µM	·	·	·	·	·
Cc1cc(Cl)ccc1-n1c(CCC(=O)O)ccc1-c1cccs1	?	·	–	44.7µM	·	?
O=S(=O)(c1ccccc1)N1CCC[C@@]2(CCN(C(c3ccccc3)c3ccccc3)C2)C1	–[12.7 µM]	·	·	·	·	·
COCCN(C(=O)CSc1nnc(C)n1Cc1ccccc1)c1c(N)n(Cc2ccccc2)c(=O)[nH]c1=O	?	·	–	·	–	?
Cn1nnc(NC(=S)NC(=O)c2cc(Cl)ccc2Cl)n1	3.55µM	·	–	?	–	–
COc1cc(OC)c2ccc(=O)oc2c1C(CCN1CCCC1)c1ccc2c(c1)OCO2 (centres undefined)	–[12.7 µM]	·	–	–	–	–
CC12CCC(=O)N1C(C(=O)Nc1nc(-c3ccc(F)cc3)cs1)CS2 (centres undefined)	–	–	–	–	–	–
O=C(Cc1csc(NC(=O)Nc2ccc(Cl)cc2)n1)NCc1cccnc1	?	–	–	?	–	–
CCCN1C(=O)/C(=C\C=C2\N(CC)c3ccccc3C2(C)C)SC1=S	·	?	?	3.5µM	–	8.9µM
SMILES	G9a inh	L3MBTL1 block	HP1b binding inh	BAZ2B block	PI5P4Ka inh	JMJD2A Tudor inh
Nc1cc(Cl)ccc1N1CCCCC1	–	–	–	–	–	–
Cc1ccc(NS(=O)(=O)c2ccc3nc(-c4ccccc4)[nH]c3c2)c(Cl)c1	–	·	–	–	·	–
COc1ccc(NC(=O)CSC2=Nc3ccccc3C3=NC(CCC(=O)NCc4ccco4)C(=O)N23)cc1 (centres undefined)	–	·	–	–	·	–
COc1ccc2c(CNCc3cccs3)c(C(=O)O)n(Cc3ccccc3F)c2c1	–	·	–	?	·	–
COc1cccc(C(=O)Nc2ccc(C(=O)OCc3cc(=O)n4cc(C)sc4n3)cc2)c1	–	·	–	–	·	–
CCN(CC)CCCN=C1N[C@@H](c2ccccc2)C(C(=O)OC)=C(C)N1CC	40µM!	–	–	79µM	–	32µM

Assay outcomes from PubChem BioAssay.
